We go through 73 compounds from PubChem BioAssay AID488969 (Vanderbilt High Throughput Screening Facility, 2010).

The full ranking holds about 110,000 compounds; the median of “z-score” is about -0.1, and the highest 2% start at about 2. Many of the other results were omitted from the sample, so the highest values are more common in it than they were. Active and inactive are the calls of the source.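 Rule for the calls: active = z-score in the third read window above 3 or below -3; inactive = the rest.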

The experiment deals with Metabotropic glutamate receptor 8 (Rattus norvegicus) (UniProt P70579). The experiment can be described thus: rat mGluR8 modulators via GIRK flux, primary screen, cell-based, thallium flux, HTS (AID 488969). The conditions noted are these: HEK293 rat mGluR8, GIRK (G protein-gated inwardly rectifying potassium channel) thallium flux, FluoZin2; at 10 µM; stronger effect = higher value; submaximal glutamate (EC20) added with thallium.
Chain of Metabotropic glutamate receptor 8 (Rattus norvegicus) (P70579 whole entry, looked up): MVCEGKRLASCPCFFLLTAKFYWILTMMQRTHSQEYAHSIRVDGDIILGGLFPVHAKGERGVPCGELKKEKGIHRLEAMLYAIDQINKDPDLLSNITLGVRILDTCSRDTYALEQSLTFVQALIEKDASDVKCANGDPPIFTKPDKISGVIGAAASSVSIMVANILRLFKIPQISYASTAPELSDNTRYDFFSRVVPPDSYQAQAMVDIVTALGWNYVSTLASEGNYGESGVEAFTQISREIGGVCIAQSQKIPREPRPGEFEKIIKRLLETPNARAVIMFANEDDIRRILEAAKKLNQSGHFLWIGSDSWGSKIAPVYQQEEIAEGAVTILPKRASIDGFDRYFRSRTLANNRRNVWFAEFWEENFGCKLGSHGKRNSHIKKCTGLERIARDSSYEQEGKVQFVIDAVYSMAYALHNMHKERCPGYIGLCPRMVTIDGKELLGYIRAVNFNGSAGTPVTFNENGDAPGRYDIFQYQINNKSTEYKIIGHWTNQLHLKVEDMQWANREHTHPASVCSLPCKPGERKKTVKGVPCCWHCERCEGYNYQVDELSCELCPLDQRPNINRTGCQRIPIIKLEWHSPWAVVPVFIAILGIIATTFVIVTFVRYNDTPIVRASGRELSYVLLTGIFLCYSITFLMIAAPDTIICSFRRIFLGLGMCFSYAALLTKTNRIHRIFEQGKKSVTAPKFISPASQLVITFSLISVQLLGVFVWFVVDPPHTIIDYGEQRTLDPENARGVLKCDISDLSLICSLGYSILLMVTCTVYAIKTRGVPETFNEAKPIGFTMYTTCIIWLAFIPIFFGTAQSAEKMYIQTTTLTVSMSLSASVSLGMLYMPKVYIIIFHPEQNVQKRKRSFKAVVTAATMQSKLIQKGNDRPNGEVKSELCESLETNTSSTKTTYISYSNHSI
`CC1(C)CC(=O)N(CC(=O)NCc2ccccc2)c2ccccc2S1(=O)=O` registered a z-score of -0.409.

For `COc1ccc(S(=O)(=O)N[C@@H](Cc2ccc(Cl)cc2)C(=O)N2CC[C@@]3(O)CCCC[C@H]3C2)cc1`, the z-score worked out at -0.0964.

For `CC1=C(C(=O)Nc2ccccc2)C(c2ccco2)C(C#N)=C(SCC(=O)Nc2cccc(C)c2C)N1` (stereo not drawn), the z-score is 0.693.

As to `O=C(Nc1ccc(N2CCOCC2)cc1)C1CC1`, the z-score was 0.35.

In the case of `O=C(NNC(=O)C1COc2ccccc2O1)c1ccccc1` (stereo not drawn), the z-score is 0.0265.

The compound `CC(C)NC(=S)N=Nc1c(O)[nH]c2ccc(C(C)C)cc12` yielded a z-score of 0.589.

Take `CC(=O)N1CCC2(CC1)C(C#N)=C(N)OC1=C2C(=O)CC(C)(C)C1`: the z-score worked out at 0.05.

Regarding `CCOC(=O)C1=C(O)/C(=C\c2cccc(OC)c2)N=C1C`, the z-score came to -0.194.

In turn, `O=C(Oc1ccc(N2C(=O)CCC2=O)cc1)c1ccco1` displayed a z-score of -0.374.

In turn, `Cc1ccc2nc(NC(=O)Cc3cccs3)sc2c1` displayed a z-score of 0.542.

`CCCNC(=O)C(NS(=O)(=O)c1cccc2nsnc12)c1ccccc1` (stereo not drawn) showed a z-score of -0.0978.

`CC(C)C(=O)Nc1ccnc(-c2cccnc2)n1` had a z-score of -0.0191.

Consider `CCCCNC(=O)/C(C#N)=C/c1ccc(-c2ccc(S(=O)(=O)N3CCOCC3)cc2)o1`, for which the z-score was 0.164.

Regarding `COc1ccc(Nc2cc(C)nc3ccccc23)cc1`, the z-score amounted to 2.44.

For the compound `CCC(CC)c1nnc(NC(=O)c2ccc3ccccc3n2)s1`, the z-score was 11.4 (active).

For `NC(N)=N/N=C/c1ccc(OCc2ccccc2)cc1`, the z-score was found to be 0.177.

Take `CN=c1scc(C)n1/N=C/c1ccc(O)cc1O`: the z-score is 0.0453.

Take `CCCn1nnc(NC(=O)COc2ccc(C3CCCCC3)cc2)n1`: the z-score is 2.04.

`CC12CC3CC(C)(C1)CC(C(=O)NC(=S)N1CCCCC1)(C3)C2`: the z-score was 8.62 (active).

Consider `CC(C)C(C)(C#N)NC(=O)CSc1nnc(-c2ccccc2)o1` (stereo not drawn), for which the z-score is -0.849.

`COc1ccc(OC)c(/C(O)=C/C(=O)C(=O)Nc2cc(C)cc(C)c2)c1` showed a z-score of 0.571.

`Cc1ccc(CSc2nc3ncccc3[nH]2)cc1` had a z-score of 1.17.

In turn, `CS(=O)(=O)N(CC(=O)O)c1ccc2c(c1)OCO2` displayed a z-score of -2.86.

For `O=C1/C(=C/c2ccccc2)Nc2ccccc21`, the z-score is -0.773.

In the case of `Cc1[nH]c2ccccc2c1CN1CCc2ccccc2C1`, the z-score was 3.72 (active).

The compound `CCOC(=O)C(=O)N=Nc1c(O)[nH]c2ccccc12` showed a z-score of -0.0577.

For `Cc1noc(C)c1CSCC(=O)NC1=NCCS1`, the z-score is -0.333.

`O=C(NCc1ccco1)C(Cc1ccccc1)NS(=O)(=O)c1cccc2nsnc12` (stereo not drawn) displayed a z-score of -0.0409.

On to `CC(=O)O/N=C(/C)c1ncc(C(F)(F)F)cc1N1CCOCC1`, for which the z-score is -0.337.

Compound `CSc1ccccc1NC(=O)Nc1ccc(F)c(Cl)c1` gave a z-score of -0.197.

As to `O=C(O)C1CCCCC1C(=O)Nc1cc(Cl)ccc1Cl` (stereo not drawn), the z-score stood at 2.08.

As to `Cc1cc([N+](=O)[O-])ccc1-c1ccc(C2Nc3ccccc3C(=O)N2O)o1` (stereo not drawn), the z-score was 3.53 (active).

Turning to `COc1ccc(NC(=O)CSc2nnc(-c3ccccn3)n2Cc2ccco2)cc1OC`, the z-score was 5.76 (active).

In the case of `CC(=O)/C(=N/Nc1ccccc1)Sc1nnc(C(O)c2ccccc2)n1-c1ccccc1` (stereo not drawn), the z-score was -0.33.

On to `CCCCN(C)C1=Nc2cccc3cccc1c23`, for which the z-score was 3.17 (active).

In turn, `CCN(CC)C(=O)N1c2ccccc2C=Cc2ccccc21` yielded a z-score of -0.214.

`Cc1cc(C)[n+]2n1C(=O)C(c1ccccc1)=C2[O-]` displayed a z-score of 2.57.

Compound `O=C(CCn1c(=S)[nH]c2ccccc2c1=O)NCC1CCCO1` (stereo not drawn) came in with a z-score of -0.275.

Take `O=C(NC(=S)Nc1ccccc1N1CCOCC1)c1sc2ccccc2c1Cl`: the z-score was 1.18.

In the case of `Cc1ccc(-c2nn(CC(=O)Nc3cccnc3)c(=O)c3ccccc23)cc1`, the z-score is -0.291.

In turn, `Cc1[nH]n(-c2ccc(Cl)cc2)c(=O)c1C=NC12CN3CN(CN(C3)C1)C2` displayed a z-score of -0.111.

On to `CN(C)Cc1ccccc1C1(O)c2ccccc2CSc2ccccc21` (stereo not drawn), for which the z-score was -0.164.

On to `O=C(CS(=O)(=O)Cc1ccccc1)Nc1ccc(S(=O)(=O)N2CCOCC2)cc1`, for which the z-score is -0.109.

As to `Nc1cc(=O)[nH]c(SCc2cccc(Cl)c2)n1`, the z-score was -0.406.

Regarding `COc1ccc(Nc2nc(C)cc(C)c2C#N)cc1OC`, the z-score was 6.74 (active).

In the case of `CC(C)CC(=O)NC(=S)N(Cc1ccccc1)Cc1ccccc1`, the z-score is 8.66 (active).

For the compound `CN1CCN(/C=C2\SC(=S)NC2=O)CC1`, the z-score is -0.54.

For the compound `O=C(Cc1ccccc1)Nc1nnc(-c2cccs2)s1`, the z-score is 0.154.

`O=C(Cc1csc(Nc2nc(=S)[nH]c3ccccc23)n1)NCc1cccc(Cl)c1`: the z-score was 6.85 (active).

`COc1ccccc1C(=O)NCC1CCN(c2ccc(S(=O)(=O)N3CCOCC3)cc2)CC1` showed a z-score of -0.35.

Take `CC(=O)c1cccc(NC(=O)C2CC(c3ccc(F)cc3)=NO2)c1` (stereo not drawn): the z-score was -0.0875.

On to `CC1CC(C)CN(Cc2nc(N)nc(Nc3ccccc3)n2)C1` (stereo not drawn), for which the z-score was 0.639.

Compound `CCN(CC)CCCNC(=O)c1ccc(Cl)c(S(=O)(=O)Nc2ccccc2OC)c1` returned a z-score of -0.0127.

For the compound `O=C(Nc1ccc(Cn2cccn2)cc1)c1ccc(COc2ccccc2Br)cc1`, the z-score was -0.0941.

Compound `CCCOc1ccc(C2=NNC(c3cccs3)=Nc3ccc(OC)cc32)cc1` showed a z-score of -0.471.

The compound `CCN(CC)CCNC(=O)c1ccc(N2CCCCC2)c(NS(=O)(=O)c2ccc(C)cc2)c1` showed a z-score of 2.96.

Compound `Cc1ccccc1C(=O)Nc1nnc(-c2ccc(F)cc2)o1` returned a z-score of -0.035.

On to `Cc1cc(/N=C/N(C)C)on1`, for which the z-score came to -0.0351.

`CCC(CCC(=O)Nc1ccc(S(N)(=O)=O)cc1)C(=O)O` (stereo not drawn): the z-score was found to be 0.735.

Take `COc1cc(OC)c(NC(=O)c2cccc(F)c2)cc1Cl`: the z-score was -0.155.

`O=C(Cc1ccc(Cl)cc1)Nc1cccc(S(=O)(=O)Nc2ccccc2F)c1` registered a z-score of 0.371.

Consider `O=C(NC(=S)Nc1ccc2[nH]ncc2c1)c1ccccc1`, for which the z-score is -0.139.

With `O=C(Cn1c(=O)oc2ccccc21)NCc1ccco1`, the z-score is 0.455.

The compound `Cc1c(O)ccc(/C(Cc2ccc3ccccc3n2)=N\O)c1O` gave a z-score of -0.308.

Compound `CC1(C)CC(=O)C2=C(C1)OC1=C(C(=O)CC(C)(C)C1)C2(C)C` came in with a z-score of -0.182.

For `Cc1sc2nc(SCC(=O)NCc3ccco3)n(C)c(=O)c2c1C`, the z-score is -0.982.

`O=C(CCc1nc(-c2ccc(Cl)cc2)no1)OCc1ccc(Br)cc1` displayed a z-score of -0.0119.

As to `CC(=O)CCc1ccc2oc(C(=O)O)c(C)c2c1`, the z-score is -0.497.

Regarding `CSc1ccc(/C=N/NC(=O)CN2CCN(Cc3ccccc3)CC2)cc1`, the z-score is -0.0744.

`COc1ccc(NS(=O)(=O)c2cc(NC(=O)c3ccc(C)o3)ccc2N2CCCCC2)cc1` gave a z-score of -0.024.

The compound `Cc1ccc(N2CN=C(c3ccccc3)NC2=S)cc1` registered a z-score of 0.328.

For `O=C(/C=C/c1ccccn1)c1ccc(Br)cc1O`, the z-score was -0.442.

`COc1cc(C(=S)N2CCCC2)cc(OC)c1O`: the z-score was 0.304.
